From PubChem BioAssay
HIF-2a block: HIF-2a reporter inhibitors, primary screen, luminescence, 786-0 RCC cells; 786-0 RCC cells HIF-2a reporter, luciferase luminescence, overnight; inhibition, % at 18.8 µM; AID 624352, 2012; 360,000 tested, 0.72% active;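 active = inhibition of the luminescence signal of 40% or more relative to plate controls, in a single-dose primary screen at 18.75 µM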
KKLEB tox: cytotoxicity in KKLEB CF airway cells, primary screen, cytotoxicity control for CF NF-kB inhibitor project, cell-based, uHTS, fluorescence assay plates | KKLEB CF airway cells viability, ATPlite luminescence, overnight; hits give low values; cells stimulated with P. aeruginosa culture filtrate | activity change (cytotoxicity), % at 5 µM | 360,000 tested, 0.36% active | AID 602141, 2011;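 active = corrected activity change at or below -50% at 5 µM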
TROY signal inh: inhibitors of TROY-driven NF-kB signaling, primary screen, Q293 LMP1-TROYcd cells, NF-kB luciferase, uHTS; 360,000 tested, 0.98% active; AID 1347056, 2019; inhibition, % at 10 µM; Q293 LMP1-TROYcd NF-kB luciferase reporter, 4 h;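 active = compounds whose plate-normalised and pattern-corrected inhibition of the luciferase reporter signal at the single screening dose is 50% or more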
TWEAK-Fn14 inh: inhibitors of TWEAK-Fn14 signaling, primary screen, luciferase reporter cells, uHTS; 360,000 tested, 2% active; inhibition, % at 10 µM; TWEAK-stimulated Fn14 reporter cells, luciferase luminescence, 8 h; in the data active = inhibition above about 50%
CF NFkB inh: inhibitors of PAF-induced NF-kB signaling, primary screen, cell-based, GFP fluorescence, uHTS; KKLEB NF-kB-GFP reporter, GFP fluorescence overnight; inhibition, % at 5 µM; 360,000 tested, 0.86% active; AID 588850, 2011;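 active = at least 50% inhibition at 5 µM, scaled per plate between neutral and stimulator controls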;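 also: PAF is a Pseudomonas aeruginosa culture filtrate used as stimulus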
Peg3 prom inh: Peg3 promoter-driven luciferase inhibitors, primary screen, cell-based, HeLa, luciferase luminescence | HeLa PEG-Prom luciferase reporter, overnight | 360,000 tested, 1.7% active | inhibition, % at 20 µM | AID 588405, 2011;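 active = inhibition of at least 50% at 20 µM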
Hits are given with their value; n = inactive; x = not tested or not shown; ! = a repeat was not active. An excerpt weighted towards active compounds, which were near 4% of everything screened.

SMILES	HIF-2a block	KKLEB tox	TROY signal inh	TWEAK-Fn14 inh	CF NFkB inh	Peg3 prom inh
CC(=O)c1ccc2c(c1)N(CCCN1CCC(CCO)CC1)c1ccccc1S2	n	n	n	n	n	n
CCOC(=O)c1c(-c2ccccc2)csc1NC(=O)CSc1nnc(C)s1	n	n	n	79	n	n
CCc1sc(C(=O)N(CCOC)c2c(N)n(Cc3ccccc3)c(=O)[nH]c2=O)cc1C	n	n	n	n	n	n
COc1ccc(-c2cnc3c(NC=O)cc(-c4ccccc4)cn23)cc1OC	n	n	n	n	n	n
COc1ccccc1NC(=O)c1ccccc1C(=O)N(C)Cc1ccccc1	n	n	n	n	n	n
O=C(Nc1ccc(Br)cc1F)c1ccc2c(c1)OCCO2	n	n	n	51	n	n
CCSc1nsc(NC(=O)Nc2cccc(F)c2)n1	n	n	n	55	n	n
Cc1cc(N2CCN(C)CC2)nc2ccc(NC(=S)NCCC(C)C)cc12	n	n	54	n	n	n
Fc1ccc(CNC(=S)Nc2cccc(C(F)(F)F)c2)cc1	n	n	n	n	n	68.6
CCN(CC)C(=O)[C@H]1CC(CC(=O)NCCCOC)C(=O)N2CCc3c([nH]c4ccccc34)[C@]12C (stereo not given in full)	n	n	n	n	n	n
CCOC(=O)CSc1nc2cccnc2n1-c1ccc(F)cc1	n	n	60.7	n	n	n
Nc1nonc1-c1nc2ccccc2n1Cc1ccc(F)cc1Cl	n	n	54.1	n	n	n
O=C1N/C(=C/c2ccc(N3CCCC3)cc2)C(=O)N1c1ccccc1	n	n	n	n	n	n
CCOC(=O)c1sc(NC(=O)CSc2nc3c(c(=O)n2-c2ccc(C)cc2)SCC3)c(C(=O)OCC)c1C	n	-60	n	n	n	n
O=c1nc(Nc2ccccc2)oc2ccccc12	n	n	n	n	n	n
N#CCc1nc(-c2cc3ccccc3oc2=O)cs1	n	n	n	n	n	n
COc1ccc(S(=O)(=O)N(C(=O)c2ccco2)c2cc3sc(=O)oc3c3ccccc23)cc1	n	n	n	n	71	n
O=C(O)c1ccc(Oc2nc3ccccc3s2)cc1	n	n	n	n	n	84.0
CC(=O)SCC(=O)N=c1sc2cc(F)ccc2n1C	n	n	n	n	n	n
CC1=C(C(=O)N(C(C)C)C(C)C)CC(CC(=O)NCc2cccc3ccccc23)C(=O)N1Cc1ccccc1 (stereo not given)	n	n	n	n	n	n
O=C(NCCCc1ccccc1)c1ccc(CS(=O)Cc2ccc(Cl)cc2)o1 (stereo not given)	n	n	n	n	n	n
CCOC(=O)N1CCN(CC(=O)Nc2nc3ccc(OC)cc3s2)CC1	n	n	n	n	n	n
CC(=O)OCC(=O)C1(O)CCC2C3CCC4=CC(=O)CCC4(C)C3C(O)CC21C (stereo not given)	n	n	n	n	60.3	n
CCCc1nc2sc3c(c2c(=O)n1NC(=O)c1ccco1)CC(C)(C)OC3	n	n	n	n	n	n
c1ccc2c(c1)CCN(c1ncnc3c1[nH]c1ccccc13)C2	n	n	n	85	n	n
SMILES	HIF-2a block	KKLEB tox	TROY signal inh	TWEAK-Fn14 inh	CF NFkB inh	Peg3 prom inh
Cc1cccc(NC(=O)COc2cccc3c2CCN(C)C3=O)c1C	n	n	n	n	n	n
CNS(=O)(=O)c1cccc(C(=O)OCC(=O)Nc2ccc3ccccc3c2)c1	n	n	n	n	n	n
Cc1nc(-c2ccc(C(=O)Nc3cccc(F)c3)cc2)cs1	n	n	56	92	n	n
CC(=NNC(=S)N1CCN(c2ccccn2)CC1)c1nccs1	n	n	n	104	66	n
CC1CCN(c2ncnc3c2cnn3-c2ccccc2)CC1	n	n	n	n	n	n
COc1cccc(CN(C)C(=O)C(Cc2ccccc2)NC(=O)c2ccccc2)c1OC (stereo not given)	n	n	n	n	n	n
Cc1ccc(C(C)C)c(OCC(=O)c2c(O)c3ccccc3oc2=O)c1	n	n	51.2	n	n	n
COc1ccc(S(=O)(=O)N(CCCN2CCOCC2)Cc2cccc3ccccc23)cc1	n	n	x	92	n	n
Cc1ccc(CNC(=O)C2(C)CCN2C(=O)Cc2ccc(-c3ccccc3)cc2)cc1 (stereo not given)	n	n	n	n	n	n
NC(N)=NN=C1CCC(c2ccccc2)CC1 (stereo not given)	n	n	n	n	n	n
O=C(Nc1ccccc1)Nc1nnc(CSCc2ccccc2Cl)s1	n	n	n	n	n	n
Cc1ccc(NC(=O)CSc2nn(-c3ccc(Cl)cc3)c(=S)s2)cc1S(=O)(=O)N(C)C	n	n	52	64	n	n
CCN(CC)c1ccc(Nc2nc(N3CCOCC3)c3ccccc3n2)cc1	n	n	n	54	n	n
O=C(Nc1ccccc1Cl)c1ccc(C(=O)Nc2ccccc2Cl)cc1	n	n	62	n	n	n
CCCNC(=O)c1cn(CC)c2cc(N3CCN(C(=O)c4ccco4)CC3)c(F)cc2c1=O	n	n	n	n	n	n
COc1ccc(C(=O)C(CN2CCOCC2)c2ccccc2)cc1F (stereo not given)	n	n	n	n	n	95
COc1ccccc1-c1nnc2sc(-c3cnccn3)nn12	n	n	n	n	n	n
Cc1ccc(NC(=S)c2nc3ccccc3s2)cc1	n	n	55	78	n	n
Cc1cc(/C=C2/C(=O)NN(c3ccccc3)C2=O)c(C)n1-c1cccc(O)c1	n	n	80.8	91.7	n	n
O=C(Oc1ccc(/C=N/n2cnnc2)cc1)c1cccc([N+](=O)[O-])c1	n	n	56	n	n	n
